Source: PubChem
Rows were chosen to be rich in hits. Some 19% of all compounds tested hit in one or more screens of this group.
DT40 TDP1 no CPT: qHTS for Inhibitors of human tyrosyl-DNA phosphodiesterase 1 (TDP1): qHTS in cells in absence of CPT | DT40 Tdp1-/- hTDP1 cells, no CPT, ATP luminescence, 48 h | Potency, µM (highest dose often 46.2 µM), for inactives: at the top dose activity change, negative = growth inhibition, usual class: inhibitors | actives 15% (n = 420,000); further: potency means the concentration at half of the fitted maximal effect; nearly all actives have a fitted effect of over 55% in size
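Luminescent ATP content (CellTiter-Glo) served as the growth readout. Knockout chicken DT40 cells expressing human TDP1 were exposed to compounds without camptothecin for a minimum 48 hr at 37 °C.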
TDP1 cell CPT: DT40-hTDP1 cell growth loss with CPT | chicken DT40 Tdp1-/-;hTDP1 cells + 20 nM CPT, ATP luminescence, 48 h | Potency, µM (titrated, usually from 46.2 µM), for inactives: at the top dose activity change, negative = growth inhibition, actives largely listed as inhibitors | actives 12% (n = 420,000) | AID 686979; further: potency means the concentration at half of the fitted maximal effect; nearly all actives have a fitted effect of over 55% in size
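Chicken DT40 Tdp1-/- cells stably complemented with human TDP1 were seeded at 400 cells/well in medium containing 20 nM camptothecin, exposed to pin-transferred compounds, and grown at 37 °C for at least 48 hr. Viability was read as ATP luminescence.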
HT1080 IDH1KD tx: kills HT-1080 cells with IDH1 knockdown; Potency, µM (highest dose often 46.1 µM), for inactives: top-dose activity, negative = toxicity, actives largely listed as cytotoxic; AID 686971; HT-1080 IDH1 knockdown viability, ATP luminescence, 48 h; actives 2% (n = 360,000);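 further: potency means the concentration at half of the fitted maximal effect; 0% = DMSO wells and -100% = cell-free medium wells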
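% activity derives from luminescence (CellTiter-Glo), normalised to DMSO and no-cell wells. HT-1080-IDH1KD cells, 750/well, had 48 h compound exposure at 37 °C.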
ELG1 DNA repair: ELG1-dependent DNA repair inhibition; HEK293T ELG1-luciferase reporter, luminescence, 16 h; DNA damage induced by 5-fluorouridine; actives 2.3% (n = 330,000); Potency, µM (titrated, usually from 46.1 µM), for inactives: at the top dose activity change, negative = inhibition, usual class: inhibitors; AID 504467; further: potency means the concentration at half of the fitted maximal effect; nearly all actives have a fitted effect of over 55% in size
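HEK293T cells expressing luciferase-tagged ELG1 (2,000/well) received 5-Fluorouridine plus compound or DMSO for 16 hr at 37 °C. Luciferase was read by ONE-Glo luminescence after 30 min at room temperature.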
IL-1B inflam inh: inflammasome signaling inhibition, IL-1 beta readout | THP-1 LPS/ATP IL-1B secretion, AlphaLISA, 16 h; stronger effect = lower value | actives 4.7% (n = 360,000) | AID 743279 | activity change, % at 57.5 µM; in the data active means activity change below about -50%; inconclusive means mostly about -30% to -49%
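THP-1 cells pretreated 1 hr with compounds (up to 57.5 uM final), then stimulated with LPS (250 ng/mL final) plus ATP (1.25 mM final); secreted IL-1B measured by AlphaLISA after 16 hr, decreased signal indicating inhibition.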
HT1080NT lethal: kills 2HG-producing HT-1080-NT fibrosarcoma cells; HT-1080-NT fibrosarcoma viability, CellTiter-Glo ATP luminescence, 48 h; Potency, µM (highest dose often 46.1 µM), inactives show at the highest dose activity, negative = less viability, hits mostly cytotoxic; actives 1.6% (n = 360,000); AID 686970;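 further: NT is the 2HG producing partner of a matched IDH1 knockdown line; potency means the concentration at half of the fitted maximal effect; 0% = DMSO-treated cells and -100% = media-only wells without cells; nearly all actives have a fitted effect of over 55% in size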
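HT-1080-NT; 750 cells/well; 5% FBS RPMI; 48 h compound, 37 degrees C; CellTiter-Glo luminescence; curve fitting and curve-class assignment.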
* hit, by the source's call; [ ] = dose if it differs, or a comment. Unless noted, the call rests on the fitted dose curve; in most records, active means well fitted curve in the direction sought with a large enough effect; inconclusive means small, poorly fitted or top-dose-only effect, or another doubt; inactive means no such curve, though single readings can be large; an effect the other way counts as inactive or inconclusive. Unless noted, on the % scale 0 is the no-effect control and ±100 the full control effect.

What do the screens show for `C=CCn1c(SCC(=O)N2CC(=O)Nc3ccccc32)nc2scc(-c3cccs3)c2c1=O`?
DT40 TDP1 no CPT: 18.4µM*; TDP1 cell CPT: inconclusive; HT1080 IDH1KD tx: -6.5%; ELG1 DNA repair: inconclusive; IL-1B inflam inh: -22.3; HT1080NT lethal: -16.9%

What do the screens show for `Cc1ccc2c(C)c(C(=O)N3CCC(c4nc5ccccc5s4)CC3)oc2c1C`?
DT40 TDP1 no CPT: inconclusive; TDP1 cell CPT: -29.3%

Results for CC(=O)N1c2ccc(Cl)cc2C2C=CCC2C1c1cccc2ccccc12 (stereo not drawn) ?
DT40 TDP1 no CPT: inconclusive; TDP1 cell CPT: 23.1µM*; HT1080 IDH1KD tx: inconclusive; ELG1 DNA repair: 23.1µM*; IL-1B inflam inh: inconclusive; HT1080NT lethal: inconclusive

Results for C=CCOc1ccc(C2N3CC4(CC)CN2CC(CC)(C3)C4=O)cc1 (stereo not drawn) ?
DT40 TDP1 no CPT: inconclusive; TDP1 cell CPT: inconclusive; HT1080 IDH1KD tx: 23.6%; ELG1 DNA repair: -19.3%; IL-1B inflam inh: -10.0; HT1080NT lethal: 24.6%

How did CC(=O)c1cccc(NC(=O)c2ccc(S(=O)(=O)N3CCCCC3)cc2)c1 do in these assays?
DT40 TDP1 no CPT: 18.4µM*; TDP1 cell CPT: 23.1µM*; HT1080 IDH1KD tx: -4.8%; ELG1 DNA repair: inconclusive; IL-1B inflam inh: -26.4; HT1080NT lethal: -1.7%

What do the screens show for `COc1ccc(Nc2nc3cc(Cl)c(Cl)cc3n3cnnc23)cc1Cl`?
DT40 TDP1 no CPT: 13µM*; TDP1 cell CPT: inconclusive

How did N#Cc1ccccc1S(=O)(=O)NC(=O)[C@H]1O[C@@H](n2cnc3c(N)ncnc32)[C@H](O)[C@@H]1O do in these assays?
DT40 TDP1 no CPT: 13µM*; TDP1 cell CPT: inconclusive; HT1080 IDH1KD tx: 14.0%; IL-1B inflam inh: 0.0; HT1080NT lethal: 17.5%

What do the screens show for `CCOC(=O)Cc1cc(=O)n2[nH]c(C)c(-c3ccc(Cl)cc3)c2n1`?
DT40 TDP1 no CPT: 11.2µM*; TDP1 cell CPT: 16.4µM*; HT1080 IDH1KD tx: inconclusive; ELG1 DNA repair: -17.0%; IL-1B inflam inh: 50.7; HT1080NT lethal: inconclusive

Results for COc1ccc(NC(=O)Nc2ccccc2C(N)=O)cc1 ?
DT40 TDP1 no CPT: -27.4%; TDP1 cell CPT: -20.6%; HT1080 IDH1KD tx: 7.2%; ELG1 DNA repair: 4.5%; IL-1B inflam inh: 0.1; HT1080NT lethal: 12.6%

What do the screens show for `O=C(NCc1cc(C(F)(F)F)cc(C(F)(F)F)c1)C1CC(c2ccc(C(F)(F)F)cc2)=NO1` (stereo not drawn)?
DT40 TDP1 no CPT: inconclusive; TDP1 cell CPT: inconclusive; HT1080 IDH1KD tx: 4.0%; IL-1B inflam inh: inconclusive; HT1080NT lethal: 0.7%

How did O=C(NNC(=O)c1cnccn1)c1ccc(Cl)cc1 do in these assays?
DT40 TDP1 no CPT: 14.6µM*; TDP1 cell CPT: inconclusive; HT1080 IDH1KD tx: -19.8%; ELG1 DNA repair: inconclusive; IL-1B inflam inh: 23.1; HT1080NT lethal: -14.8%

Results for O=C(NC(=S)Nc1ccc(N2CCOCC2)cc1)c1ccc(Cl)cc1 ?
DT40 TDP1 no CPT: -8.6%; TDP1 cell CPT: -14.1%; HT1080 IDH1KD tx: 7.8%; ELG1 DNA repair: 3.5%; IL-1B inflam inh: 14.8; HT1080NT lethal: 13.2%

What do the screens show for `COc1ccccc1N(C(=O)c1ccco1)C(C(=O)NC1CCCCC1)c1cc(OC)c(OC)c(OC)c1` (stereo not drawn)?
DT40 TDP1 no CPT: -29.8%; TDP1 cell CPT: -4.5%; HT1080 IDH1KD tx: 4.3%; ELG1 DNA repair: -8.4%; IL-1B inflam inh: 2.6; HT1080NT lethal: 3.8%

How did CN1CCN(C(=O)CSc2nc(-c3ccco3)cc(C(F)(F)F)n2)CC1 do in these assays?
DT40 TDP1 no CPT: -26.4%; TDP1 cell CPT: 14.2%; HT1080 IDH1KD tx: 5.2%; ELG1 DNA repair: 18.8%; IL-1B inflam inh: -9.8; HT1080NT lethal: 5.9%

What do the screens show for `O=C(CNC(=O)c1ccccc1)N/N=C/c1cc(Br)ccc1O`?
DT40 TDP1 no CPT: 7.31µM*; TDP1 cell CPT: 7.31µM*; HT1080 IDH1KD tx: 16.4µM*; ELG1 DNA repair: -29.4%; IL-1B inflam inh: 60.5; HT1080NT lethal: inconclusive

What do the screens show for `O=C(Cc1ccc(F)cc1)Nc1ccc2[nH]ncc2c1`?
DT40 TDP1 no CPT: inconclusive; TDP1 cell CPT: 2.7%; HT1080 IDH1KD tx: 5.3%; ELG1 DNA repair: -19.2%; IL-1B inflam inh: -3.8; HT1080NT lethal: 20.1%

How did Cc1ccc(NC(=O)c2c(C)oc3ccc(O)c(CN4CCCCC4)c23)c(C)c1 do in these assays?
DT40 TDP1 no CPT: 16.4µM*; TDP1 cell CPT: 11.6µM*

Results for Cc1ccc2nccc(C(=O)N3CCCC(Nc4ccc(C)c(C)c4)C3)c2c1 (stereo not drawn) ?
DT40 TDP1 no CPT: inconclusive; TDP1 cell CPT: inconclusive; HT1080 IDH1KD tx: -0.4%; ELG1 DNA repair: -21.3%; IL-1B inflam inh: 2.5; HT1080NT lethal: 1.3%

Results for O=C(OCn1nnc2ccccc2c1=O)C1COc2ccccc2O1 (stereo not drawn) ?
DT40 TDP1 no CPT: 1.5%; TDP1 cell CPT: -16.5%; HT1080 IDH1KD tx: 2.7%; ELG1 DNA repair: -12.7%; IL-1B inflam inh: -3.6; HT1080NT lethal: 0.2%

Results for COc1cccc(-c2nc3nc(C)cc(C)n3c2Nc2ccc3c(c2)OCCO3)c1 ?
DT40 TDP1 no CPT: 25.9µM*; TDP1 cell CPT: inconclusive; HT1080 IDH1KD tx: -12.2%; IL-1B inflam inh: 6.5; HT1080NT lethal: 7.4%

Results for N/C(=N\OC(=O)/C=C/c1ccccc1Cl)c1ccncc1 ?
DT40 TDP1 no CPT: 0.5%; TDP1 cell CPT: -3.4%; HT1080 IDH1KD tx: -6.5%; ELG1 DNA repair: inconclusive; IL-1B inflam inh: -56.3*; HT1080NT lethal: 0.7%

How did COCc1ccc(CN2CCOc3c(cc(-c4cc(C)c5cccc(OC)c5n4)cc3OC)C2)o1 do in these assays?
DT40 TDP1 no CPT: 20.6µM*; TDP1 cell CPT: -5.0%[9.04 µM]

Results for Nc1nc(Cl)cc(Sc2ccc3ccccc3c2)n1 ?
DT40 TDP1 no CPT: 23.1µM*; TDP1 cell CPT: 14.6µM*; HT1080 IDH1KD tx: 16.4µM*; ELG1 DNA repair: -14.6%; IL-1B inflam inh: -5.2; HT1080NT lethal: inconclusive

What do the screens show for `CCn1cc(C(=O)NC2CCCCCC2)c2cc(OC)c(OC)cc2c1=O`?
DT40 TDP1 no CPT: inconclusive; TDP1 cell CPT: inconclusive; HT1080 IDH1KD tx: -3.9%; ELG1 DNA repair: 13µM*; IL-1B inflam inh: 0.0; HT1080NT lethal: -1.3%

Results for CCOc1ccccc1Nc1nc2ccc(C)cc2n2cnnc12 ?
DT40 TDP1 no CPT: -13.3%; TDP1 cell CPT: inconclusive; HT1080 IDH1KD tx: 3.1%; ELG1 DNA repair: 12.1%; IL-1B inflam inh: 0.0; HT1080NT lethal: 0.2%
